Bioassay records: PubChem, several laboratories
NALP1 yeast inh: blocks the NALP1 inflammasome reconstituted in yeast; S. cerevisiae NALP1/ASC/caspase-1 growth, X-gal OD620, 72 h; inhibition, % at 10 µM; 280,000 tested, 0.61% active; in the data active = inhibition mostly above about 24%, no sharp cut-off; inactive = mostly below about 32%
PfHsp90 set2: reduces growth (ATP signal) of yeast expressing P. falciparum Hsp90; inhibition, % at 9.4 µM; S. cerevisiae expressing PfHsp90, BacTiter-Glo ATP, 48 h; yeast lacking PDR1 and PDR3 efflux regulators; 310,000 tested, 0.32% active;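 active = every replicate shows inhibition above about 80%, whatever the replicate mean, limit read from the data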;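 also: 0% = DMSO neutral controls and 100% = 20 µM radicicol positive controls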
tim10-1 inh: inhibits growth of tim10-1 mutant yeast; S. cerevisiae tim10-1 ts strain growth, BacTiter-Glo, 24 h; inhibition, % at 20 µM; 330,000 tested, 2.2% active; AID 463190;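 active = inhibition of at least 40%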;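 also: mutant grown at 25 °C; 0% = DMSO wells with yeast and 100% = wells holding no yeast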
TIM10 inh: growth inhibitors of TIM10 yeast strain; 330,000 tested, 1.4% active; inhibition, % at 10 µM; AID 463195; S. cerevisiae TIM10 strain growth, BacTiter-Glo luminescence, 24 h;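 active = inhibition of 40% or more at the single tested concentration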;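 also: wild-type TIM10 isogenic control strain grown at permissive 25 °C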
NLRP3 yeast inh: inhibitors of NALP3 inflammasome in yeast | Yeast reconstituted NLRP3/ASC/caspase-1, beta-gal luminescence, 24 h | inhibition, % at 10 µM | 330,000 tested, 0.39% active;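 active = inhibition of 50% or more; inactive = inhibition below 50%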;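 also: plate controls were induced DMSO wells for no effect and uninduced yeast grown without galactose for full effect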
tim23-1 inh: inhibits growth of tim23-1 mutant yeast; S. cerevisiae tim23-1 growth, BacTiter-Glo luminescence, 24 h; inhibition, % at 20 µM; 330,000 tested, 1.3% active; AID 463212;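 active = growth inhibition of the mutant yeast at or above 50%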;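 also: temperature-sensitive mutant grown at 25 °C; plate controls were DMSO-treated mutant yeast for no effect and medium wells lacking yeast for full effect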
tim10-1 conf: confirmation of tim10-1 mutant yeast growth inhibitors. shares compounds with tim10-1 inh. S. cerevisiae tim10-1 ts strain growth, BacTiter-Glo, 24 h. inhibition, % at 20 µM. 7,400 tested, 56% active. AID 463213;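 active = inhibition of yeast growth at or above a set limit in either of two repeat tests at 20 µM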;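 also: tim10-1 mutant grown at permissive 25 °C to find synthetic lethal compounds; 0% = DMSO yeast wells and 100% = medium wells without yeast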
Active calls of the source: *; · = no result shown. Shown are actives, neighbours in structure and some others; about 4.1% of the full set was active somewhere.

SMILES	NALP1 yeast inh	PfHsp90 set2	tim10-1 inh	TIM10 inh	NLRP3 yeast inh	tim23-1 inh	tim10-1 conf
CN(/N=C/c1ccccc1Cl)c1ncc(Cl)cc1C(F)(F)F	17	2	14	1	11	9	·
C=CCc1cccc(CNc2ccc(Br)cc2)c1O	6	-8	43*	35	20	37	64*
COc1ccc(OCC(=O)NNC(=O)Cn2c(=O)cnc3ccccc32)cc1	·	-10	1	4	-9	-14	·
CC(C)CC(COCc1cccc(Cl)c1)N1CCN(C(=O)c2ccc(C(F)(F)F)cc2)CCC1=O (centres undefined)	16	-43	49*	23	-2	28	25
CC(=O)N1c2ccc(S(=O)(=O)NCC3CCC(C(=O)Nc4cccc(C)n4)CC3)cc2CC1C (centres undefined)	0	-5	26	2	-3	18	·
CCCCN1c2ccccc2N(CCCO)c2cc(C)nnc21	-28	0	45*	8	31	16	21
Fc1cccc(NC(=S)NNc2c3ccccc3nc3ccccc23)c1	12	-48	·	·	·	·	·
COc1cccc(NC(=O)C2CCC(CNS(=O)(=O)c3ccc4c(c3)CC(C)N4C(C)=O)CC2)c1 (centres undefined)	10	0	-3	-10	16	1	·
C=C(C)COc1ccc(-c2[nH]ncc2Oc2ccccc2OC)c(O)c1	9	9	55*	28	15	43	39*
O=C(CN1C(=O)COc2ccccc21)NCCCN1CCN(c2ccccc2F)CC1	22	-1	-9	2	-2	-20	·
Cc1ccc(CNC(=O)CN2C(=O)NC3(CC(C)CC(C)(C)C3)C2=O)cc1 (centres undefined)	·	4	1	-12	9	5	·
CCn1c2ccccc2c2cc(NC(=O)C(C)OC(=O)c3ccc(NC(=O)CC#N)cc3)ccc21 (centres undefined)	·	-11	19	10	8	5	·
COc1cc(Cl)c(C)cc1NC(=O)c1cccc(OC)c1OC	6	-7	41*	16	18	26	15
COc1cc(/C=C2/CCc3ccccc3C2=O)cc(OC)c1OC	46	1	41*	40	18	42	29
OCC1(Cc2ccccc2)CCN(C2CCN(c3ccc(F)c(F)c3)CC2)CC1	8	10	-35	-37	39	-164	·
O=C1N/C(=C/c2ccc(N3CCOCC3)o2)C(=O)N1c1cccc(Cl)c1	-6	-20	43*	4	37	18	36*
COc1cccc(-c2nn(C)c3sc(C(=O)NCc4ccccn4)cc23)c1	5	-23	45*	13	17	30	18
Oc1cccc(/C=C/c2ccc3cccc(O)c3n2)c1	4	-35	24	35	21	47	·
COc1ccc(C)cc1N1CC(C(=O)OCc2nc(N)nc(Nc3ccccc3C)n2)CC1=O (centres undefined)	·	·	5	6	16	-3	·
O=C(NC1CC2CCCC(C1)N2C(=S)Nc1ccccc1)C1CC1 (centres undefined)	-5	-68	-13	7	13	-4	·
Cc1ccc(NC(=O)NC(=O)COc2c(F)c(F)cc(F)c2F)c(C)c1	·	1	19	-1	8	11	·
CCN(c1nc(C)cc(OC)n1)S(=O)(=O)c1ccccc1	-24	21	40*	3	-36	33	20
Cc1ccn2c(NC(C)(C)C)c(-c3cccs3)nc2c1	-2	-10	44*	19	16	42	27
COc1cc(Cl)c(C)cc1NC(=O)CSc1ccc(NC(C)=O)cc1	28	2	42*	9	19	29	29
COc1cc(/C=N/O)cc(Br)c1OC	32	7	8	-24	8	8	·
SMILES	NALP1 yeast inh	PfHsp90 set2	tim10-1 inh	TIM10 inh	NLRP3 yeast inh	tim23-1 inh	tim10-1 conf
CC(=O)c1ccc(N2CCC(c3cc(-c4ccc(Cl)cc4Cl)n[nH]3)CC2)c([N+](=O)[O-])c1	3	·	44*	36	13	16	22
O=C(Nc1ccc(Oc2cccnc2)cc1)C1CCN(Cc2cc(Cl)ccc2O)CC1	21	8	49*	7	22	13	-4
CCOc1ccc(-c2nc(CSCC(=O)NC3CCCc4ccccc43)c(C)o2)cc1 (centres undefined)	18	·	40*	35	8	36	25
CN(C)c1ccnc2sc(C(=O)c3ccc(Br)cc3)c(N)c12	-1	2	43*	29	3	33	9
COc1ccc(-c2noc(CCC(=O)NCC3CCCO3)n2)cc1OC (centres undefined)	2	0	20	-4	1	-2	·
CC(NC(=O)C1CCN(c2nnc(N3CCCC3=O)s2)CC1)c1ccccc1 (centres undefined)	6	-15	-3	6	3	-1	·
CCN1/C(=C/c2ccc3ccccc3[n+]2CCCS(=O)(=O)[O-])C=Cc2cc(C)ccc21	1	16	·	·	·	·	·
CCOc1ccc(NC(=O)COc2ccc(OC)cc2)cc1	1	-14	-15	-16	32	10	·
CCOc1ccc(C(OC(=O)c2ccco2)C(=O)NCc2ccc(C)cc2)cc1 (centres undefined)	-3	-46	43*	-9	-6	23	12
O=C(NC(=S)N1CCCCC1c1cccnc1)c1ccc(Br)cc1 (centres undefined)	-4	9	32	32	10	37	·
CCOc1ccc(NC(=O)C(C)Oc2ccccc2C(=O)Nc2cccc(Cl)c2Cl)cc1 (centres undefined)	5	-6	41*	19	10	10	10
COc1cc(C)c(Br)cc1S(=O)(=O)NCc1cccs1	31	-27	40*	32	-6	40	32*
Cc1ccc(-n2ccnc(SCC(=O)NC3CCCCC3)c2=O)cc1F	·	·	44*	4	5	31	13
COc1ccc(C(CCNCc2ccccc2)c2ccc(F)cc2)cc1 (centres undefined)	31	-4	46*	9	30	19	20
COc1ccc(NC2CCN(C3CC(=O)N(c4ccc(F)c(Cl)c4)C3=O)CC2)cc1 (centres undefined)	-5	102*	54*	37	28	33	42*
COc1ccc(C)cc1N(C(=O)c1ccc(C#N)cc1)C1=NC(C)(C)CS1	6	34	40	5	7	11	-3
COc1ccc(C2SCC(=O)N2c2c(C)n(C)n(-c3ccccc3)c2=O)cc1 (centres undefined)	6	-3	7	8	1	8	·
CC(Oc1ccccc1)C(=O)N=C1SC2CS(=O)(=O)CC2N1c1cccc(F)c1 (centres undefined)	-1	-1	6	-7	11	-12	·
COc1ccc(-c2onc(C)c2C)cc1S(=O)(=O)NCCc1ccco1	-3	3	43*	-14	25	37	2
Cc1ccc(C(=O)N2CCN(c3ccc([N+](=O)[O-])cc3-n3cccc3)CC2)cc1	·	3	16	4	6	18	·
CC1CCN(c2ccc(S(=O)(=O)N3CCC(C)CC3)cc2N)CC1	0	-2	41*	19	22	38	30
Nc1ccc2oc(-c3cccc(Br)c3)nc2c1	14	-16	60*	37	-15	37	50*
Fc1cccc(NC(=S)NC2CCCCCCC2)c1	17	0	50*	32	20	46	27
